Screening data from PubChem BioAssay.
Beta apoptosis: inhibitors of cytokine-induced beta cell apoptosis, primary screen, luminescence; INS-1E cytokine-induced death, ATP luminescence, 48 h; percent of positive-control rescue, neutral wells zero; hit rate 0.8% among 300,000; protection from apoptosis, % (concentration not given with the values);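 active = Every replicate reaches about 75%, or at least half do and their mean reaches it too, limit read from the data; inconclusive = At least half of replicates reach the limit but their mean does not; inactive = Under half of replicates reach the limit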;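 note: higher means more ATP so stronger rescue from cytokine killing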
Calb FLC: C. albicans growth inhibition with fluconazole, primary screen, CaCi-2 strain, Alamar Blue fluorescence | AID 1979, 2009 | hit rate 0.57% among 300,000 | C. albicans CaCi-2 (fluconazole-resistant clinical isolate) + fluconazole, 48 h | growth inhibition, % (test concentration not listed);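 active = growth inhibition above about 58% in most replicates, limit read from the data, passing the limit was not always enough; inconclusive = exactly half the replicates above a set limit; inactive = most replicates below a set limit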;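 note: all wells also contain fluconazole at 8 µg/ml as a sub-toxic cotreatment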
Mdm2-MdmX inh: inhibitors of human Mdm2-MdmX association, primary screen, cell-based, luminescence, split luciferase, SaOS-2, uHTS; Protein Mdm4 (Homo sapiens) + E3 ubiquitin-protein ligase Mdm2 (Homo sapiens), …; SaOS-2 split-luciferase Mdm2/MdmX complementation; inhibition, % at 8 µM; hit rate 3% among 330,000; AID 485346, 2010;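 active = inhibition of at least 50% at 8 µM in the primary screen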
CSC inhib: cancer stem cell viability inhibitors, primary screen, luminescence. inhibition, % at 7.5 µM. cancer stem cell-like cells viability. hit rate 1.1% among 300,000; in the data active = inhibition above about 75%; inconclusive = no clear call, values can overlap the other calls; tested in HMLE shEcad cells
MPTP inh: mitochondrial permeability transition pore inhibitors, primary screen, biochemical, isolated mouse mitochondria, absorbance; AID 602449, 2012; hit rate 1.4% among 360,000; Ca2+ swelling absorbance, 30 min; inhibition, % at 10 µM;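 active = inhibition of 50% or more, scaled per plate between neutral and stimulator controls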
Mdm2-MdmX conf: Mdm2-MdmX complex disruptors, retested hits, confirmation, luminescence, single concentration | AID 489028, 2010 | Mdm2-MdmX binding, luminescent assay | hit rate 55% among 10,000 | shares compounds with Mdm2-MdmX inh | inhibition, % at 8 µM; in the data active = inhibition above about 40%
FLuc counter: full-length luciferase signal inhibition, confirmation, counter-screen for Mdm2/MdmX interaction inhibitor project, cell-based, single concentration, SaOS-2; shares compounds with Mdm2-MdmX inh; SaOS-2 full-length luciferase counterscreen, luminescence; inhibition, % at 8 µM; hit rate 77% among 6,200; AID 504607, 2011;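 active = mean inhibition at 8 µM reaching about 37%, which flags the compound as non-specific, limit read from the data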;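 note: p53-null SaOS-2 cells with luciferase driven by a doxycycline-inducible promoter; compound on cells about two nights before reading with doxycycline added after day one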
Numbers stand for hits; n = inactive; u = inconclusive; x = not tested or not shown. In the library only some 4.8% were active in any assay of this set; here they are far more common.

SMILES	Beta apoptosis	Calb FLC	Mdm2-MdmX inh	CSC inhib	MPTP inh	Mdm2-MdmX conf	others
CCN(CC)S(=O)(=O)c1ccc(-c2nnc(SCC(=O)N3CCc4ccccc43)o2)cc1	n	n	75	n	n	n
COc1cc(/C=N/O)ccc1OCc1ccc(Cl)cc1	n	u	n	n	x	x
COc1ccc(C2c3c(ncn(Cc4ccco4)c3=N)Oc3ccc4ccccc4c32)cc1 (configuration not stated)	n	n	88	94	n	53	FLuc counter=89
O=C(Nc1nc(-c2ccccc2)cs1)C1CCCN(S(=O)(=O)c2cccc([N+](=O)[O-])c2)C1 (configuration not stated)	x	n	n	n	n	x
CCOc1cccc(-c2nn(-c3ccccc3)cc2/C=C(/C#N)C(=O)NCCCn2ccnc2)c1	n	n	77	n	n	n	FLuc counter=51
Cc1cccc(N2CCN(S(=O)(=O)c3ccc4c(c3)n(C)c(=O)c(=O)n4C)CC2C)c1 (configuration not stated)	n	n	67.8	n	n	n
CCN1CCN(Cc2ccc(NC(=O)c3cc(NC(=O)c4ccno4)cc(OC)c3)cc2C(F)(F)F)CC1	n	n	55.0	n	n	n	FLuc counter=60.9
CC(C)[C@H](NC(=O)c1ccc(C(C)(C)C)cc1)C(=O)N1CCN(Cc2ccc3c(c2)OCO3)CC1	n	x	52.3	x	n	n	FLuc counter=55.0
COC(=O)/N=C/c1c(NCc2ccccc2)nc2c(C)cccn2c1=O	n	n	70	n	n	n
CCC(=O)NCCCCCCNC(=O)CC	n	n	n	n	n	x
Cc1noc(C)c1CSc1ccccc1C(=O)O	n	n	n	n	n	x
CC(=O)Nc1cccc(C(=O)/C=C/c2ccc(N(C)C)cc2)c1	n	n	n	n	n	x
CC(=O)Nc1cccc(C(=O)/C=C/c2ccc(/C=C/C(=O)c3cccc(NC(C)=O)c3)cc2)c1	n	n	98	77	x	n
Cc1ccc(N(CC(=O)NCc2ccco2)C(=O)CCC(=O)Nc2nccs2)c(C)c1	n	n	n	n	n	x
COc1ccccc1N=Cc1c(C)c(C#N)c2[nH]c3ccccc3n2c1=O	n	n	n	n	n	x
CCN(CC)C(=O)c1cccc(-c2csc(C(C)(O)c3ccc(F)c(F)c3)n2)c1 (configuration not stated)	x	x	x	x	n	x
Cn1cccc1-c1cc(C(=O)N/N=C/c2cc(Br)ccc2O)[nH]n1	n	n	74	x	n	78	FLuc counter=n
O=C(OCN1C(=O)c2ccccc2C1=O)c1cccc(S(=O)(=O)N2CCOCC2)c1	n	n	n	n	n	x
CCN(CC(=O)Nc1c(F)cccc1F)C(=O)c1cc(-c2cccs2)nn1-c1ccccc1	n	n	59.6	x	n	n	FLuc counter=85.6
Cc1ccc(C(=O)Nc2nc(-c3cccnc3)cs2)o1	n	n	n	n	n	x
CCN1CCN(Cc2ccc(NC(=O)c3cc(NC(=O)c4ccc5n[nH]nc5c4)cc(OC)c3)cc2C(F)(F)F)CC1	n	n	n	n	n	x
CCCCn1nnnc1C(c1ccccc1)N1CCN(c2cccc(C(F)(F)F)n2)CC1 (configuration not stated)	x	x	x	x	n	x
O=C(Nc1cc(C(F)(F)F)ccc1F)C1Cc2c(-c3ccccc3Oc3ccccc3)ccnc2O1 (configuration not stated)	x	x	x	x	n	x
COc1ccc(C2=NS(=O)(=O)N(C)C(C(=O)NCc3ccc(F)cc3)=C2)cc1OC	n	n	n	n	n	x
CCC(=O)Nc1nonc1-c1nc2ccccc2n1Cc1cccc2ccccc12	n	n	64	n	n	70	FLuc counter=109
SMILES	Beta apoptosis	Calb FLC	Mdm2-MdmX inh	CSC inhib	MPTP inh	Mdm2-MdmX conf	others
Cc1ccc(NC(=S)c2nc3ccccc3[nH]2)c(C)c1	n	n	n	n	n	x
CC1(C)CCN2CCC(C)(C)c3c(O)ccc1c32	111	u	92	131	n	83	FLuc counter=40
Cc1ccc(N=Nc2c(N)nn3c(C)cc(C)nc23)cc1	n	n	n	x	n	x
Cc1ccc(N/N=C2\CC(=O)c3ccccc32)cc1Cl	n	n	57.9	76.8	x	n
COc1ccc(CNC(=O)CC[C@H]2O[C@@H](n3cc(C)c(=O)[nH]c3=O)C[C@@H]2O)cc1	x	x	x	x	n	x
Cc1oc2c(cc(NS(=O)(=O)c3ccc(F)cc3)c3ccccc32)c1C(=O)O	n	n	n	x	n	x
CC(C)C[C@H]1COc2cc(N(C)CCO)ccc2S(=O)(=O)N1	x	x	x	x	n	x
O=C1CCCN2N=C(SCC(=O)Nc3cccc(Cl)c3)SC2=N1	n	n	n	x	n	x
CC(=O)c1ccc(C(=O)Nc2ccc(N3CCOCC3)cc2)cc1	n	n	n	n	n	x
Cc1cccc(CSc2cccc3cccnc23)c1	n	n	51	n	n	67	FLuc counter=37
CC(C(=O)N1CCc2ccccc21)n1cnc2c1c(=O)n(C)c(=O)n2C (configuration not stated)	n	x	n	x	n	x
CC[C@]12c3[nH]c4cc(-c5ccco5)ccc4c3CCN1C(=O)[C@@H](CC(=O)NCC13CC4CC(CC(C4)C1)C3)C[C@@H]2C(=O)N1CCN(C(=O)c2ccco2)CC1	x	x	n	x	n	x
O=C(NC(=S)Nc1ccc(NC(=O)c2cccs2)cc1)c1cc2ccccc2o1	n	n	52.4	n	n	n
O=C(/C=C/Nc1ccccc1Br)c1ccccn1	n	n	75	n	n	76	FLuc counter=n
COc1cccc(C(=O)N(Cc2ccccc2)Cc2cc3cc4c(cc3[nH]c2=O)OCCO4)c1	n	n	n	n	n	x
OCCNc1ncnc2c1cnn2Cc1ccccc1	n	n	x	n	n	x
COc1cccc(-c2ccc(C#N)c(OC(=O)c3c(Cl)cccc3Cl)n2)c1	n	n	83.2	76.5	n	n
